Experimental data reported in PubChem BioAssay AID1159580 (chemical genetic matrix, 2015).
Hit rate of the full screen: of about 5,500 compounds, about 2,000 (36%) were called active. Inconclusive results (about 18%) are left out. No stated cut-off is given here; in the data, active means normalized growth mostly below about 0.91 (no sharp cut-off); inconclusive means no clear call, values can overlap the other calls; inactive means mostly above about 0.92. Some of the results follow.

Test: chemical genetic growth profiling, strain panel (AID 1159580);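 further: tested at 20 µM; growth read once vehicle control cultures reached saturation at 30 °C; 1 = growth at the plate median or of vehicle wells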
Details: growth OD

Measured: normalized growth

Nc1ncnc2c1ncn2[C@@H]1O[C@H](CO)[C@@H](O)[C@H]1O
inactive: S. cerevisiae deletion strains, locus YJR066W, strain TOR1, stronger effect = lower value 0.966 | S. cerevisiae deletion strains, locus YJR075W, strain HOC1, stronger effect = lower value 0.99 | S. cerevisiae deletion strains, locus YKL009W, strain mrt4, stronger effect = lower value 0.961 | S. cerevisiae deletion strains, locus YKL068W, stronger effect = lower value 0.983 | S. cerevisiae deletion strains, locus YKL085W, strain MDH1 (second series), stronger effect = lower value 0.965 | S. cerevisiae deletion strains, locus YKL085W, strain MDH1, stronger effect = lower value 0.965 | S. cerevisiae deletion strains, locus YKL160W, strain elf1, stronger effect = lower value 0.955 | S. cerevisiae deletion strains, locus YKR001C, strain vps1, stronger effect = lower value 0.997 | S. cerevisiae deletion strains, locus YKR026C, strain gcn3, stronger effect = lower value 0.987 | S. cerevisiae deletion strains, locus YKR091W, strain srl3, stronger effect = lower value 0.994 | S. cerevisiae deletion strains, locus YLL001W, strain dnm1, stronger effect = lower value 0.922 | S. cerevisiae deletion strains, locus YLL026W, stronger effect = lower value 0.99 | S. cerevisiae deletion strains, locus YLL041C, strain sdh2, stronger effect = lower value 0.99 | S. cerevisiae deletion strains, locus YLR027C, strain aat2, stronger effect = lower value 0.994 | S. cerevisiae deletion strains, locus YLR039C, strain RIC1, stronger effect = lower value 0.95 | S. cerevisiae deletion strains, locus YLR058C, strain SHM2, stronger effect = lower value 0.971 | S. cerevisiae deletion strains, locus YLR102C, strain apc9, stronger effect = lower value 0.978 | S. cerevisiae deletion strains, locus YLR113W, strain HOG1, stronger effect = lower value 1.01 | S. cerevisiae deletion strains, locus YLR221C, strain rsa3, stronger effect = lower value 0.95 | S. cerevisiae deletion strains, locus YLR258W, strain gsy2, stronger effect = lower value 0.975 | S. cerevisiae deletion strains, locus YLR262C, strain YPT6 (second series), stronger effect = lower value 0.974 | S. cerevisiae deletion strains, locus YLR262C, strain YPT6, stronger effect = lower value 0.913 | S. cerevisiae deletion strains, locus YLR268W, strain sec22, stronger effect = lower value 1 | S. cerevisiae deletion strains, locus YLR320W, strain mms22, stronger effect = lower value 0.939 | S. cerevisiae deletion strains, locus YLR330W, strain CHS5, stronger effect = lower value 0.993 | S. cerevisiae deletion strains, locus YLR342W, strain FKS1 (second series), stronger effect = lower value 1.03 | S. cerevisiae deletion strains, locus YLR342W, strain FKS1, stronger effect = lower value 0.993 | S. cerevisiae deletion strains, locus YLR357W, strain rsc2, stronger effect = lower value 0.983 | S. cerevisiae deletion strains, locus YLR370C, strain arc18, stronger effect = lower value 0.967 | S. cerevisiae deletion strains, locus YLR371W, strain rom2, stronger effect = lower value 0.978 | S. cerevisiae deletion strains, locus YLR384C, strain iki3, stronger effect = lower value 0.982 | S. cerevisiae deletion strains, locus YLR418C, strain cdc73, stronger effect = lower value 0.945 | S. cerevisiae deletion strains, locus YML016C, strain PPZ1, stronger effect = lower value 0.987 | S. cerevisiae deletion strains, locus YML032C, strain rad52, stronger effect = lower value 0.949 | S. cerevisiae deletion strains, locus YML120C, strain ndi1, stronger effect = lower value 0.952 | S. cerevisiae deletion strains, locus YML124C, strain tub3, stronger effect = lower value 0.988 | S. cerevisiae deletion strains, locus YMR058W, strain fet3, stronger effect = lower value 0.995 | S. cerevisiae deletion strains, locus YMR078C, strain ctf18, stronger effect = lower value 0.972 | S. cerevisiae deletion strains, locus YMR125W, strain sto1, stronger effect = lower value 0.982 | S. cerevisiae deletion strains, locus YMR129W, stronger effect = lower value 0.995 | S. cerevisiae deletion strains, locus YMR205C, strain PFK2, stronger effect = lower value 0.944 | S. cerevisiae deletion strains, locus YMR223W, strain ubp8, stronger effect = lower value 0.956 | S. cerevisiae deletion strains, locus YMR231W, strain pep5, stronger effect = lower value 0.992 | S. cerevisiae deletion strains, locus YMR263W, strain SAP30, stronger effect = lower value 0.982 | S. cerevisiae deletion strains, locus YMR307W, strain GAS1, stronger effect = lower value 0.98 | S. cerevisiae deletion strains, locus YNL067W, strain RPL9B, stronger effect = lower value 0.967 | S. cerevisiae deletion strains, locus YNL071W, strain lat1, stronger effect = lower value 1 | S. cerevisiae deletion strains, locus YNL153C, strain GIM3, stronger effect = lower value 0.98 | S. cerevisiae deletion strains, locus YNL183C, strain NPR1, stronger effect = lower value 0.975 | S. cerevisiae deletion strains, locus YNL209W, strain ssb2, stronger effect = lower value 0.988 | S. cerevisiae deletion strains, locus YNL233W, strain BNI4, stronger effect = lower value 0.991 | S. cerevisiae deletion strains, locus YNL248C, strain rpa49, stronger effect = lower value 1.01 | S. cerevisiae deletion strains, locus YNL250W, strain rad50, stronger effect = lower value 0.978 | S. cerevisiae deletion strains, locus YNL271C, strain bni1, stronger effect = lower value 0.979 | S. cerevisiae deletion strains, locus YNL298W, strain CLA4, stronger effect = lower value 0.963 | S. cerevisiae deletion strains, locus YNL307C, strain MCK1, stronger effect = lower value 0.978 | S. cerevisiae deletion strains, locus YNL322C, strain KRE1 (second series), stronger effect = lower value 0.978 | S. cerevisiae deletion strains, locus YNR049C, strain mso1, stronger effect = lower value 0.982 | S. cerevisiae deletion strains, locus YNR052C, strain pop2, stronger effect = lower value 0.977 | S. cerevisiae deletion strains, locus YOL006C, strain TOP1, stronger effect = lower value 1.02 | S. cerevisiae deletion strains, locus YOL012C, strain htz1 0.737 | S. cerevisiae deletion strains, locus YOL147C, strain pex11, stronger effect = lower value 0.987 | S. cerevisiae deletion strains, locus YOR001W, strain rrp6, stronger effect = lower value 1.02 | S. cerevisiae deletion strains, locus YOR061W, strain CKA2, stronger effect = lower value 0.96 | S. cerevisiae deletion strains, locus YOR069W, strain VPS5, stronger effect = lower value 0.99 | S. cerevisiae deletion strains, locus YOR070C, strain gyp1, stronger effect = lower value 0.987 | S. cerevisiae deletion strains, locus YOR080W, strain dia2, stronger effect = lower value 0.995 | S. cerevisiae deletion strains, locus YOR083W, strain WHI5, stronger effect = lower value 0.96 | S. cerevisiae deletion strains, locus YOR106W, strain vam3, stronger effect = lower value 0.971 | S. cerevisiae deletion strains, locus YOR136W, strain idh2, stronger effect = lower value 0.982 | S. cerevisiae deletion strains, locus YOR144C, strain elg1, stronger effect = lower value 0.978 | S. cerevisiae deletion strains, locus YOR184W, strain ser1, stronger effect = lower value 0.967 | S. cerevisiae deletion strains, locus YOR231W, strain MKK1, stronger effect = lower value 1.03 | S. cerevisiae deletion strains, locus YOR265W, strain rbl2, stronger effect = lower value 0.983 | S. cerevisiae deletion strains, locus YOR270C, strain vph1, stronger effect = lower value 0.966 | S. cerevisiae deletion strains, locus YOR290C, strain snf2, stronger effect = lower value 0.955 | S. cerevisiae deletion strains, locus YOR316C, strain cot1, stronger effect = lower value 0.978 | S. cerevisiae deletion strains, locus YPL051W, strain arl3, stronger effect = lower value 0.988 | S. cerevisiae deletion strains, locus YPL078C, strain atp4, stronger effect = lower value 0.969 | S. cerevisiae deletion strains, locus YPL106C, strain sse1, stronger effect = lower value 0.955 | S. cerevisiae deletion strains, locus YPL240C, strain hsp82, stronger effect = lower value 0.998 | S. cerevisiae deletion strains, locus YPL241C, strain CIN2, stronger effect = lower value 0.99 | S. cerevisiae deletion strains, locus YPL256C, strain CLN2, stronger effect = lower value 0.982 | S. cerevisiae deletion strains, locus YPR119W, strain clb2, stronger effect = lower value 0.984 | S. cerevisiae deletion strains, locus YPR141C, strain kar3, stronger effect = lower value 0.972 | S. cerevisiae deletion strains, locus YPR163C, strain tif3, stronger effect = lower value 0.969 | S. cerevisiae deletion strains, locus YPR167C, strain met16, stronger effect = lower value 0.963 | S. cerevisiae deletion strains, strain wtn01, stronger effect = lower value 1.02 | S. cerevisiae strains, strain wild type, stronger effect = lower value 0.989
